Format in all cases: functional
Assay [1] deals with Plasmodium falciparum. As to the kind of experiment: GSK_TCMDC: Inhibition of Plasmodium falciparum 3D7 in whole red blood cells, using parasite LDH activity as an index of growth. Test compounds present at 2uM.
The test system of assay [2] is Plasmodium falciparum. As to the kind of experiment: GSK_TCMDC: Inhibition of Plasmodium falciparum Dd2 in whole red blood cells, using parasite LDH activity as an index of growth. Test compounds present at 2uM.
The test system of the next assay is HepG2. As to the kind of experiment: GSK_TCMDC: Percent inhibition of human HepG2 cell line. Test compounds present at 10uM.

As usually defined, the Inhibition is the change of the read-out against control, counted positive when it falls. Low readings indicate a response near the control, high ones a response far below the control.

Consider `O=C(Nc1ccc(-c2ccccc2)s1)N[C@H]1CCN(Cc2ccc(OCCCN3CCCCC3)cc2)C1`, for which the figures for the Inhibition in the assay on Plasmodium falciparum [1], in the assay on Plasmodium falciparum [2] and in the assay with HepG2 were 100%, 40% and 5%, respectively.

Turning to `COc1cc(CNC[C@@H](O)[C@H](Cc2ccccc2)NC(=O)c2cc(C3CCCC3)cc(N3CCCS3(=O)=O)c2)cc(OC)c1.Cl`, the Inhibition in the assay on Plasmodium falciparum [1] is reported as 95%; in the assay on Plasmodium falciparum [2] it was 94%; in the assay on HepG2 it was 31%.

For `O=C(N[C@H]1CCN(Cc2ccc(OC3CCN(Cc4ccccc4)CC3)cc2)C1)c1ccc(Cl)c(Cl)c1.O=C(O)C(F)(F)F`, the values for the Inhibition in the assay on Plasmodium falciparum [1], with Plasmodium falciparum [2] and in the assay on HepG2 were 90%, 6% and 37%, respectively.

Take `COC(=O)c1ccc2nc(-c3ccc(/C=C/C(=O)NCc4ccc(Cl)c(Cl)c4)cc3)[nH]c2c1`: the Inhibition in the assay with Plasmodium falciparum [1] amounted to 81%; in the assay on Plasmodium falciparum [2], 3%; in the assay on HepG2, 13%.

Take `O=c1cc(-c2ccc3ccccc3c2)[nH]c2ccccc12`: the Inhibition is listed as 81% in the assay on Plasmodium falciparum [1], 44% in the assay with Plasmodium falciparum [2] and 25% in the assay on HepG2.

Take `Cc1ccc2[nH]c(-c3ccccc3N)cc2c1`: the values for the Inhibition in the assay with Plasmodium falciparum [1], with Plasmodium falciparum [2] and with HepG2 were 97%, 8% and 11%, respectively.

Turning to `COc1ccc2nccc([C@@H](O)CN3CCC(NC(=O)c4[nH]c5ccccc5c4-c4ccccc4)CC3)c2c1`, the Inhibition in the assay with Plasmodium falciparum [1] amounted to 96%; with Plasmodium falciparum [2], 68%; with HepG2, 18%.

With `Cc1[nH]c(C)c(-c2ccc(Oc3ccc(Cl)cc3)cc2)c(=O)c1Br`, the Inhibition in the assay with Plasmodium falciparum [1] is reported as 97%; in the assay on Plasmodium falciparum [2], 96%; in the assay on HepG2, 12%.

Take `COCCN1CCC(CNCC(C)(C)c2nc(-c3ccc(Cl)c(O)c3)c(-c3ccncc3)[nH]2)CC1.Cl`: the Inhibition in the assay with Plasmodium falciparum [1] is on record as 100%; in the assay on Plasmodium falciparum [2] it was 2%; in the assay with HepG2 it was 0%.

Take `COc1ccc(C2C(C(=O)OC3CCCCC3)=C(C)NC3=C2C(=O)CCC3)cc1Br` (centres undefined): the Inhibition worked out at 95% in the assay with Plasmodium falciparum [1], 94% in the assay with Plasmodium falciparum [2] and 7% in the assay on HepG2.

As to `Nc1ccc(-c2nc3cc(Cc4ccc5[nH]c(-c6ccc(N)cc6)nc5c4)ccc3[nH]2)cc1`, the Inhibition in the assay with Plasmodium falciparum [1] came out at 100%; in the assay on Plasmodium falciparum [2], 96%; in the assay on HepG2, 47%.

For the compound `CNCc1cccc(-c2ccc3ccnc(N)c3c2)c1`, the Inhibition is recorded as 100% with Plasmodium falciparum [1], 98% with Plasmodium falciparum [2] and 20% in the assay on HepG2.

`O=C(O)C(F)(F)F.O=S(=O)(/C=C/c1ccccc1)N(Cc1ccc(-c2ccc(CNCCc3ccccn3)cc2)cc1)CC1CCCCN1` (centres undefined): the Inhibition with Plasmodium falciparum [1] is 100%; in the assay with Plasmodium falciparum [2] it was 97%; with HepG2, 46%.

Turning to `Oc1ccc2[nH]c(-c3cccc(F)c3)nc2c1CN1CCC(N2CCCC2)CC1`, the results for the Inhibition with Plasmodium falciparum [1], with Plasmodium falciparum [2] and in the assay on HepG2 were 100%, 54% and 0%, respectively.

For the compound `Fc1cccc2sc(Nc3nc(-c4ccccn4)cs3)nc12`, the Inhibition with Plasmodium falciparum [1] turned out to be 95%; with Plasmodium falciparum [2], 97%; in the assay on HepG2, 30%.

Regarding `CCc1ccc(CN2CCC(NC(=O)c3ccc(-c4ccc(N(C)C)cc4)s3)CC2)cc1.O=C(O)C(F)(F)F`, the Inhibition with Plasmodium falciparum [1] was 84%; in the assay on Plasmodium falciparum [2], 44%; with HepG2 it was 52%.

With `O=C(Nc1ccc(Br)cc1)Nc1ccc(Cn2ncc(N3CCCNCC3)c(Cl)c2=O)cc1.O=C(O)C(F)(F)F`, the Inhibition is given as 87% in the assay with Plasmodium falciparum [1], 15% in the assay on Plasmodium falciparum [2] and 0% with HepG2.

In the case of `CC(C)(C)c1ccccc1OC(=O)c1ccccc1`, the Inhibition in the assay with Plasmodium falciparum [1] is 95%; in the assay on Plasmodium falciparum [2], 2%; in the assay with HepG2 it was 0%.

As for `Cc1cc(F)ccc1[C@H]1CNCCN1C(=O)N(C)C(C)(C)c1cc(C(F)(F)F)cc(C(F)(F)F)c1.Cl`, the Inhibition in the assay with Plasmodium falciparum [1] was 100%; in the assay on Plasmodium falciparum [2] it was 100%; in the assay on HepG2 it was 24%.

As for `CN1CCC(N2CCN(Cc3ccc(-c4cccc(-c5nc6cc(F)ccc6[nH]5)c4)cc3)CC2)CC1.O=C(O)C(F)(F)F`, the Inhibition is listed as 100% in the assay on Plasmodium falciparum [1], 99% in the assay with Plasmodium falciparum [2] and 67% in the assay with HepG2.

As to `COc1ccccc1CCCN1C(=O)C(c2ccccc2)(c2ccccc2)N=C1N.O=C(O)C(F)(F)F`, the Inhibition is on record as 99% in the assay with Plasmodium falciparum [1], 99% in the assay on Plasmodium falciparum [2] and 49% in the assay on HepG2.

Regarding `O=c1cc(NC[C@H]2CCC[C@@H]2NC2CCCc3c2[nH]c2ccccc32)[nH]c2ccccc12` (some centres undefined), the Inhibition is recorded as 100% with Plasmodium falciparum [1], 25% with Plasmodium falciparum [2] and 6% with HepG2.

Consider `CCCNCc1ccc(-c2ccc(CN(CCOC)C(=O)c3nn(-c4ccccc4)nc3C)cc2)nc1.O=C(O)C(F)(F)F`, for which the Inhibition stood at 99% in the assay on Plasmodium falciparum [1], 71% in the assay on Plasmodium falciparum [2] and 18% with HepG2.

Regarding `Fc1ccccc1-c1cc(Nc2ccncc2)nc(-c2cccnc2)n1`, the Inhibition in the assay on Plasmodium falciparum [1] is reported as 100%; in the assay on Plasmodium falciparum [2], 89%; in the assay on HepG2, 91%.

For `O=C(NCC1CN(Cc2ccc(N3CCCC3)o2)CCCO1)c1ccc2c(c1)OCO2.O=CO` (centres undefined), the Inhibition stood at 83% in the assay with Plasmodium falciparum [1], 70% in the assay on Plasmodium falciparum [2] and 0% with HepG2.

Turning to `Cc1nnc(-c2cccc(Nc3ccnc4cc(-c5nccs5)ccc34)c2)o1.Cl`, the Inhibition in the assay on Plasmodium falciparum [1] was found to be 95%; with Plasmodium falciparum [2], 89%; with HepG2, 38%.

With `NC(=O)c1cccc(C(=O)Nc2cccc(-c3csc(-c4nc5ccccc5[nH]4)c3)c2)c1`, the Inhibition in the assay with Plasmodium falciparum [1] was 100%; with Plasmodium falciparum [2], 92%; with HepG2, 16%.

For the compound `Cl.O=c1cc(NCCCNCc2sc(Br)nc2Br)[nH]c2ccccc12`, the Inhibition is recorded as 92% with Plasmodium falciparum [1], 44% in the assay on Plasmodium falciparum [2] and 1% in the assay with HepG2.

The record behind these values is ChEMBL document CHEMBL1157539, “Thousands of chemical starting points for antimalarial lead identification” (Nature, 2010).
